The record followed here is PubChem BioAssay (NCI).

Compounds without any hit were thinned out: in the full panel of roughly 83,000, 20% have a hit.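 How to read the values: 0–100, growth inhibition (40 = 60% inhibited); 0, no net growth; -100 to 0, cell death (-40 = 40% of starting cells died; -100 = all dead).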 A number with no mark means an inactive call. Activity calls are given as the source filed them. How the source made its calls: active means growth percent below 10; inactive means the rest.

What all share (test): NCI-60 one-dose screen, 48 h (100 = growth as untreated, 0 = no growth, -100 = all killed)
The subject of experiment [1] is SK-MEL-2 melanoma. As to conditions: 10 µM unless noted.
The test system of experiment [2] is EKVX NSCLC. As to conditions: 10 µM unless noted.
In experiment [3] the test system is SN12C renal. As to conditions: 10 µM unless noted.
Experiment [4] relates to UO-31 renal. As to conditions: 10 µM unless noted.
The test system of experiment [5] is TK-10 renal. The conditions noted are these: 10 µM unless noted.
In experiment [6] the test system is ACHN renal. The conditions noted are these: 10 µM unless noted.
Experiment [7] has as its system A498 renal. As to conditions: 10 µM unless noted.
Experiment [8] has as its system CCRF-CEM leukemia. The conditions noted are these: 10 µM unless noted.
In experiment [9] the test system is MOLT-4 leukemia. As to conditions: 10 µM unless noted.
The test system of experiment [10] is SR leukemia. As to conditions: 10 µM unless noted.
For experiment [11], the system named is RPMI-8226 leukemia. As to conditions: 10 µM unless noted.
Experiment [12] deals with OVCAR-8 ovarian. The conditions noted are these: 10 µM unless noted.
The subject of experiment [13] is OVCAR-5 ovarian. The conditions noted are these: 10 µM unless noted.
Experiment [14] deals with OVCAR-4 ovarian. The conditions noted are these: 10 µM.
For experiment [15], the system named is IGROV1 ovarian. The conditions noted are these: 10 µM unless noted.
For experiment [16], the system named is OVCAR-3 ovarian. As to conditions: 10 µM unless noted.
Experiment [17] deals with HS 578T breast. The conditions noted are these: 10 µM unless noted.
Experiment [18] deals with NCI/ADR-RES ovarian. The conditions noted are these: 10 µM unless noted.
The test system of experiment [19] is SK-OV-3 ovarian. The conditions noted are these: 10 µM unless noted.

Consider `Cc1cccc(C[C@H](NC(=O)Nc2ccc(Cl)cc2F)C(=O)N[C@@H]2C(=O)N3C[C@H](OC(=O)CCN(C)C)C[C@H]3C(=O)N3CCCC[C@H]3C(=O)N[C@@H](C)C(=O)N3C[C@H](C)C[C@H]3C(=O)O[C@H]2C)c1`, for which the growth is 24.4% in [1]; 47.3% in [2]; 12.5% in experiment [3]; 31.1% in experiment [4]; 47.8% in experiment [5]; 27.5% in experiment [6]. The growth was -11.1% (active) in [7]; 42.4% in [8]; 27.8% in experiment [9]; 28.7% in experiment [10]; 10% in experiment [11]; 16.8% in [12]. Besides, the growth was 32.6% in [13]; 11.4% in experiment [14]; 35.6% in experiment [15]; 8.87% (active) in [16]; 26.2% in experiment [17]; 94.9% in experiment [18].

With `NS(=O)(=O)c1ccc(CCN2C(=O)/C(=C\c3ccccc3)C=C2c2ccc(Cl)cc2)cc1`, the growth was 102% in experiment [1]; 88.5% in [2]; 90.6% in [3]; 65.8% in experiment [4]; 113% in [5]; 97% in experiment [6]. The growth was 65.6% in experiment [7]; 101% in experiment [8]; 94.8% in experiment [9]; 103% in experiment [10]; 98.3% in [11]; 98.2% in experiment [12]. Further, the growth in experiment [13] is 99.4%; in experiment [14] it was 95.4%; in experiment [15], 91.9%; in experiment [16], 96.9%; in [17] it was 93.9%; in experiment [18] it was 107%.

On to `CCCCCCNC(=O)Nc1ncnc2c1ncn2-c1ccccc1`, for which the growth in experiment [1] is 91.3%; in experiment [2], 92.2%; in experiment [3], 97.3%; in experiment [4], 58.4%; in experiment [5], 94%; in [6] it was 90.7%. Moreover, the growth in experiment [7] is 83.1%; in [8], 103%; in experiment [9], 102%; in experiment [10], 99.5%; in experiment [11] it was 91.4%; in experiment [12], 91.3%. The growth in experiment [14] is 85.3%; in [19], 87.5%; in experiment [15], 88.1%; in [16] it was 111%; in experiment [17], 97.6%; in [18], 91.1%.

Take `CN(C)c1ccc(-c2ccc(-c3ccc(C(=N)N)cc3)s2)cc1`: the growth is 107% in experiment [1]; 85.9% in experiment [2]; -50.1% (active) in experiment [3]; 80.8% in [4]; -87.9% (active) in experiment [5]; -38.8% (active) in [6]. Further, the growth in experiment [7] was 0.528% (active); in [8], -22.5% (active); in experiment [9], 2.73% (active); in experiment [10], 5.33% (active); in experiment [11], -40% (active); in experiment [12], 57.6%. Moreover, the growth in experiment [13] was -55.2% (active); in experiment [14], 8.97% (active); in experiment [15] it was -63.5% (active); in experiment [16] it was -85.3% (active); in [17] it was 104%; in [18] it was 46.3%.

In the case of `COc1cc(NCc2ccccc2O)c2ncccc2c1`, the growth was 142% in [1]; 82% in experiment [2]; 106% in experiment [3]; 75.8% in [4]; 150% in experiment [5]; 97.2% in experiment [6]. In addition, the growth in experiment [7] was 72%; in [8] it was 91.5%; in [9], 88.3%; in [10] it was 82.4%; in experiment [11], 46.9%; in [12], 102%. The growth was 69.6% in [13]; 82.3% in [14]; 107% in [19]; 90.4% in experiment [15]; 97.2% in experiment [16]; 149% in [17]. Moreover, the growth in [18] is 71.9%.

Regarding `Nc1nc(Nc2ccccc2)c2ncn(Cc3cc4c(cc3Br)OCO4)c2n1`, the growth is 36.9% in experiment [1]; 44.7% in experiment [2]; 7.96% (active) in experiment [3]; 40.3% in experiment [4]; 35.1% in experiment [5]; 16.9% in experiment [6]. In addition, the growth was -3.53% (active) in experiment [7]; 11.2% in experiment [8]; 10.4% in [9]; 10.5% in experiment [10]; 9.96% (active) in experiment [11]; 6.21% (active) in experiment [12]. Further, the growth in [13] was 32.1%; in [14], 40.6%; in [19] it was 11.5%; in experiment [15], 37.5%; in [16] it was 2.58% (active); in experiment [17], 34.1%. For the same molecule, the growth in experiment [18] is 8.6% (active).
